# Bioassay records (PubChem BioAssay)
# Only some compounds are listed: those with a hit (about 19% of all), similar ones and a draw of the others.
# DT40 TDP1 no CPT – qHTS for Inhibitors of human tyrosyl-DNA phosphodiesterase 1 (TDP1): qHTS in cells in absence of CPT; DT40 Tdp1-/- hTDP1 cells, no CPT, ATP luminescence, 48 h; Potency, µM (titrated, usually from 46.2 µM), inactives show at the highest dose activity change, negative = growth inhibition, hits mostly inhibitors; 420,000 tested, 15% active; AID 686978, 2013; also: potency is read from the fitted curve at half-maximal effect; nearly all actives have a fitted effect of over 55% in size
#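 Chicken DT40 Tdp1-/- cells stably complemented with human TDP1 were seeded at 400 cells/well with DMSO in place of 20 nM camptothecin. After compound pinning, cells grew at least 48 hr at 37 °C; viability read by CellTiter-Glo luminescence.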
# HT1080NT lethal – kills 2HG-producing HT-1080-NT fibrosarcoma cells; AID 686970; HT-1080-NT fibrosarcoma viability, CellTiter-Glo ATP luminescence, 48 h; 360,000 tested, 1.6% active; Potency, µM (titrated, usually from 46.1 µM), without a hit: top-dose activity, negative = less viability, most hits filed as cytotoxic;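 also: NT is the 2HG producing partner of a matched IDH1 knockdown line; potency is read from the fitted curve at half-maximal effect; 0% = DMSO-treated cells and -100% = media-only wells without cells; nearly all actives have a fitted effect of over 55% in size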
#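 Fibrosarcoma NT cells, 750 per well in 5% FBS RPMI, were exposed to compound for 48 hours. Viability: CellTiter-Glo luminescence.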
# IL1B secr inh – inhibitors of inflammasome signaling (IL-1 beta secretion); activity change, % at 57.5 µM; THP-1 LPS/ATP IL-1B secretion, AlphaLISA, 16 h; hits give low values; 360,000 tested, 4.7% active; in the data active = activity change below about -50%; inconclusive = mostly about -30% to -49%
#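 Secreted IL-1B measured by AlphaLISA bead assay after 16 h compound exposure of THP-1 cells; compounds (final up to 57.5 uM) added 1 h before LPS (250 ng/mL) and ATP (1.25 mM) stimulation; lower signal means less secretion.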
# TDP1 cell CPT – growth inhibition of DT40 Tdp1-/-;hTDP1 cells with camptothecin (screen for TDP1 inhibitors); chicken DT40 Tdp1-/-;hTDP1 cells + 20 nM CPT, ATP luminescence, 48 h; Potency, µM (titrated, usually from 46.2 µM), without a hit: at the top dose activity change, negative = growth inhibition, hits mostly inhibitors; 420,000 tested, 12% active; also: potency is read from the fitted curve at half-maximal effect; nearly all actives have a fitted effect of over 55% in size
#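 Chicken DT40 Tdp1-/- cells complemented with human TDP1, 400 cells/well, exposed to compounds plus 20 nM camptothecin for at least 48 h at 37 C; viability read as ATP content by CellTiter-Glo luminescence.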
# HT1080 IDH1KD tx – kills HT-1080 cells with IDH1 knockdown | Potency, µM (highest dose often 46.1 µM), inactives show top-dose activity, negative = toxicity, hits mostly cytotoxic | HT-1080 IDH1 knockdown viability, ATP luminescence, 48 h | 360,000 tested, 2% active;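 also: potency is read from the fitted curve at half-maximal effect; 0% = DMSO wells and -100% = cell-free medium wells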
#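 CellTiter-Glo luminescence after 48 h compound exposure at 37 degrees C of IDH1-knockdown HT-1080 cells in 5% FBS RPMI. %Activity scaled between DMSO wells and cell-free media wells, with curves fitted and assigned curve classes.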
# Starred values were filed as active, the others as inactive; i = inactive; ? = inconclusive; nt = not tested or not shown. Unless noted, calls follow the shape of the dose curve; as a rule, active = well fitted curve in the direction sought with a large enough effect; inconclusive = small, poorly fitted or top-dose-only effect, or another doubt; inactive = no such curve, though single readings can be large; an effect the other way counts as inactive or inconclusive. Unless noted, % is scaled to controls: 0 for no effect and ±100 for the full control effect.
SMILES,DT40 TDP1 no CPT,HT1080NT lethal,IL1B secr inh,TDP1 cell CPT,HT1080 IDH1KD tx
Cc1ccc(C(=O)NC2CC2)cc1S(=O)(=O)N1CCOCC1,0%,2%,-12,-2%,9%
COCCNc1nc2c(c(=O)n(C)c(=O)n2C)n1Cc1c(F)cccc1Cl,2.6µM*,nt,nt,1.8µM*,nt
CCN1CCN(C(C)C(=O)Nc2c(C)n(C)n(-c3ccccc3)c2=O)CC1 (stereo not drawn),-8%,8%,-3,-1%,13%
CCC(=O)N1CCc2cc(Br)cc(S(=O)(=O)CCC(=O)N3CCN(c4cc(C)ccc4C)CC3)c21,4%,nt,nt,17%,nt
COc1ccccc1CN1CCC2(CC1)CCN(C(=O)c1ccncc1)CC2,0%,nt,nt,14%,nt
CCc1nc2ccc(C(=O)NCCOc3ccc(OC)cc3)cn2c1N(C)C(=O)C1CCCCC1,21µM*,-2%,-8,?,-1%
CCOC(=O)c1c(NC(=O)CSc2nc3ccc(C)cc3[nH]2)sc2c1CC(C)(C)NC2(C)C,?,-1%,-85*,?,-13%
Cc1cccc(OCC(=O)N(Cc2ccc(C(C)(C)C)cc2)Cc2ccco2)c1,10µM*,nt,nt,21µM*,nt
CC(NC(=O)c1ccccc1SCC(=O)N1CCCC1)c1ccc(F)cc1 (stereo not drawn),1%,0%,-2,2%,-6%
O=C(c1cnn2c(C(F)F)cc(-c3ccccc3)nc12)N1CCN(Cc2ccc3c(c2)OCO3)CC1,26µM*,-14%,i,?,?
CN1CCN(NC(=O)Nc2ccc(Br)cc2Cl)CC1,-4%,-7%,-50*,-8%,-26%
CCc1sc(C(=O)N2CCN(c3ccc(F)cc3)CC2)cc1C,15µM*,-2%,4,?,0%
Cc1ccc(S(=O)(=O)N2CCCCC2)cc1C(=O)OC(C)C(=O)NC1CCCCC1C (stereo not drawn),?,-6%,-16,?,-5%
CN(C)C(=O)c1cccc(-c2cnc3c(NC=O)cc(-c4ccc(N(C)C)cc4)cn23)c1,?,?,0,18µM*,-24%
COc1cccc(NC(=O)CN(C)C(=O)c2cn(-c3ccccc3)nc2-c2cccnc2)c1,?,0%,0,?,0%
CCOC(=O)C1CCCN(CCC(=O)Nc2c(C(=O)OC)[nH]c3cc(OC)ccc23)C1 (stereo not drawn),-8%,6%,19,1%,2%
CCOC(=O)CSC1=Nc2ccccc2C2=NC(CC(=O)NCc3cccs3)C(=O)N12 (stereo not drawn),-16%,9%,30,-1%,2%
COc1ccc(C(=O)CC2(O)C(=O)N(CCc3ccccc3)c3ccc(Br)cc32)cc1OC (stereo not drawn),?,nt,nt,16µM*,nt
COc1ccccc1N(O)C1CC(=O)N(c2ccc(Br)cc2)C1=O (stereo not drawn),?,-4%,-1,18µM*,-13%
CC1(C)OC2C(CO)OC(n3cnc4c(=O)[nH]c(N)nc43)C2O1 (stereo not drawn),-5%,nt,nt,-3%,nt
COc1ccc(S(=O)(=O)N=Nc2c(O)[nH]c3ccccc23)cc1,2%,5%,18,-4%,1%
O=C(Nc1ccccc1)C1=C[C@H](c2coc3ccccc3c2=O)C[C@H](OCc2ccc(CO)cc2)O1,?,-3%,?,?,5%
Cc1ccc(C(=O)Nc2cccc(-c3cnc4ccccc4n3)c2)cc1,-22%,-6%,-11,-7%,20%
COc1ccc2nc(NC(=O)C3CC(=O)N(c4ccccc4)C3)sc2c1 (stereo not drawn),?,2%,-57*,-18%,11%
COc1ccc(C(=O)Oc2coc(CSc3nnc(NC(=O)c4cccs4)s3)cc2=O)cc1,-5%,?,8,2%,?
CC1=C(C(=O)N(C(C)C)C(C)C)CC(CC(=O)NCc2ccco2)C(=O)N1Cc1ccc(C(C)(C)C)cc1 (stereo not drawn),16µM*,-25%,-23,21µM*,?
CCC(C)n1c(OC)nc2c1c(=O)n(C)c(=O)n2C (stereo not drawn),?,-7%,12,23µM*,-16%
